Legend:
Assay in all cases: SPOT peptide array binding signal intensity (averaged, normalized) (arbitrary units (background-subtracted, floor 0; scale differs between SH3 domains)); higher = stronger binding of the SH3 domain to the peptide
[1] = target: AgAbp1
Method in brief: (§1)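 Cellulose membranes carried synthetic 15-mer peptides with cysteines swapped for serines. These were incubated overnight at 4°C with 10 μg/ml of GST-fused SH3 domains from four yeast species in TBS-based blocking buffer. Binding signal, detected with anti-GST antibody and quantified in Genespotter, is the normalized, background-subtracted spot intensity averaged over replicates, in arbitrary units specific to each domain.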

[2] = target: AgBbc1
Method in brief: as §1

[3] = target: AgBem1-D1
Method in brief: as §1

[4] = target: AgBzz1-D1
Method in brief: as §1

[5] = target: AgBzz1-D2
Method in brief: as §1

[6] = target: AgCyk3
Method in brief: as §1

[7] = target: AgFus1
Method in brief: as §1

[8] = target: AgHof1
Method in brief: as §1

[9] = target: AgHse1
Method in brief: as §1

[10] = target: AgLsb1
Method in brief: as §1

[11] = target: AgLsb4
Method in brief: as §1

[12] = target: AgMyo5
Method in brief: as §1

[13] = target: AgNbp2
Method in brief: as §1

[14] = target: AgRvs167
Method in brief: as §1

[15] = target: AgSho1
Method in brief: as §1

[16] = target: AgSla1-D1-D2
Method in brief: as §1

[17] = target: AgSla1-D3
Method in brief: as §1

[18] = target: CaAbp1-D1
Method in brief: as §1

[19] = target: CaAbp1-D2
Method in brief: as §1

[20] = target: CaBbc1
Method in brief: as §1

[21] = target: CaBem1-D1
Method in brief: as §1

[22] = target: CaBzz1-D1
Method in brief: as §1

[23] = target: CaBzz1-D2
Method in brief: as §1

[24] = target: CaCyk3
Method in brief: as §1

[25] = target: CaFus1
Method in brief: as §1

[26] = target: CaHof1
Method in brief: as §1

[27] = target: CaHse1
Method in brief: as §1

[28] = target: CaLsb1
Method in brief: as §1

[29] = target: CaLsb4
Method in brief: as §1

[30] = target: CaMyo5
Method in brief: as §1

[31] = target: CaNbp2
Method in brief: as §1

[32] = target: CaRvs167
Method in brief: as §1

[33] = target: CaRvs167-3
Method in brief: as §1

[34] = target: CaSho1
Method in brief: as §1

[35] = target: CaSla1-D1-D2
Method in brief: as §1

[36] = target: CaSla1-D3
Method in brief: as §1

[37] = target: ScAbp1
Method in brief: as §1

[38] = target: ScBbc1
Method in brief: as §1

[39] = target: ScBem1-D1
Method in brief: as §1

[40] = target: ScBzz1-D1
Method in brief: as §1

[41] = target: ScBzz1-D2
Method in brief: as §1

[42] = target: ScCyk3
Method in brief: as §1

[43] = target: ScFus1
Method in brief: as §1

[44] = target: ScHof1
Method in brief: as §1

[45] = target: ScHse1
Method in brief: as §1

[46] = target: ScLsb1
Method in brief: as §1

[47] = target: ScLsb2
Method in brief: as §1

[48] = target: ScLsb3
Method in brief: as §1

[49] = target: ScLsb4
Method in brief: as §1

[50] = target: ScMyo3
Method in brief: as §1

[51] = target: ScMyo5
Method in brief: as §1

[52] = target: ScNbp2
Method in brief: as §1

[53] = target: ScPex13
Method in brief: as §1

[54] = target: ScRvs167
Method in brief: as §1

[55] = target: ScSho1
Method in brief: as §1

[56] = target: ScSla1-D1-D2
Method in brief: as §1

[57] = target: ScSla1-D3
Method in brief: as §1

[58] = target: SpAbp1-D1
Method in brief: as §1

[59] = target: SpBbc1
Method in brief: as §1

[60] = target: SpBzz1-D1
Method in brief: as §1

[61] = target: SpBzz1-D2
Method in brief: as §1

[62] = target: SpCyk3
Method in brief: as §1

[63] = target: SpHof1
Method in brief: as §1

[64] = target: SpHof1-2
Method in brief: as §1

[65] = target: SpHof1-3
Method in brief: as §1

[66] = target: SpHse1
Method in brief: as §1

[67] = target: SpLsb1
Method in brief: as §1

[68] = target: SpLsb4
Method in brief: as §1

[69] = target: SpMyo1
Method in brief: as §1

[70] = target: SpNbp2
Method in brief: as §1

[71] = target: SpPex13
Method in brief: as §1

[72] = target: SpRvs167
Method in brief: as §1

[73] = target: SpSla1-D1-D2
Method in brief: as §1

[74] = target: SpSla1-D3
Method in brief: as §1

VATSTSPKLPPRGKQ was tested, and the “SPOT peptide array binding signal intensity” value [1] was 3, the “SPOT peptide array binding signal intensity” value [2] was 548 and the “SPOT peptide array binding signal intensity” value [3] was 8.5. The “SPOT peptide array binding signal intensity” value [4] was 84, the “SPOT peptide array binding signal intensity” value [5] was 100 and the “SPOT peptide array binding signal intensity” value [6] was ≤ 0. For the same binder, the “SPOT peptide array binding signal intensity” value [7] was 5, the “SPOT peptide array binding signal intensity” value [8] was 9.5 and the “SPOT peptide array binding signal intensity” value [9] was 24. The “SPOT peptide array binding signal intensity” value [10] was 290, the “SPOT peptide array binding signal intensity” value [11] was 4510 and the “SPOT peptide array binding signal intensity” value [12] was ≤ 0. For the same binder, the “SPOT peptide array binding signal intensity” value [13] was 4, the “SPOT peptide array binding signal intensity” value [14] was 745 and the “SPOT peptide array binding signal intensity” value [15] was 18. For the same binder, the “SPOT peptide array binding signal intensity” value [16] was 3.5, the “SPOT peptide array binding signal intensity” value [17] was 1.5 and the “SPOT peptide array binding signal intensity” value [18] was 87. For the same binder, the “SPOT peptide array binding signal intensity” value [19] was 79.5, the “SPOT peptide array binding signal intensity” value [20] was 521 and the “SPOT peptide array binding signal intensity” value [21] was 19.5. For the same binder, the “SPOT peptide array binding signal intensity” value [22] was 93, the “SPOT peptide array binding signal intensity” value [23] was 96.5 and the “SPOT peptide array binding signal intensity” value [24] was ≤ 0. For the same binder, the “SPOT peptide array binding signal intensity” value [25] was 80, the “SPOT peptide array binding signal intensity” value [26] was 0.5 and the “SPOT peptide array binding signal intensity” value [27] was 37. The “SPOT peptide array binding signal intensity” value [28] was 1, the “SPOT peptide array binding signal intensity” value [29] was 3500 and the “SPOT peptide array binding signal intensity” value [30] was 4.75. For the same binder, the “SPOT peptide array binding signal intensity” value [31] was 2, the “SPOT peptide array binding signal intensity” value [32] was 1970 and the “SPOT peptide array binding signal intensity” value [33] was ≤ 0. For the same binder, the “SPOT peptide array binding signal intensity” value [34] was 13, the “SPOT peptide array binding signal intensity” value [35] was 32 and the “SPOT peptide array binding signal intensity” value [36] was ≤ 0. For the same binder, the “SPOT peptide array binding signal intensity” value [37] was 21.5, the “SPOT peptide array binding signal intensity” value [38] was 18.8 and the “SPOT peptide array binding signal intensity” value [39] was ≤ 0. For the same binder, the “SPOT peptide array binding signal intensity” value [40] was 61.5, the “SPOT peptide array binding signal intensity” value [41] was 17.5 and the “SPOT peptide array binding signal intensity” value [42] was ≤ 0. The “SPOT peptide array binding signal intensity” value [43] was 2.5, the “SPOT peptide array binding signal intensity” value [44] was 3.25 and the “SPOT peptide array binding signal intensity” value [45] was 3. For the same binder, the “SPOT peptide array binding signal intensity” value [46] was 268, the “SPOT peptide array binding signal intensity” value [47] was 31 and the “SPOT peptide array binding signal intensity” value [48] was 6600. The “SPOT peptide array binding signal intensity” value [49] was 3830, the “SPOT peptide array binding signal intensity” value [50] was ≤ 0 and the “SPOT peptide array binding signal intensity” value [51] was 3.25. The “SPOT peptide array binding signal intensity” value [52] was 5, the “SPOT peptide array binding signal intensity” value [53] was 882 and the “SPOT peptide array binding signal intensity” value [54] was 2350. For the same binder, the “SPOT peptide array binding signal intensity” value [55] was 40.5, the “SPOT peptide array binding signal intensity” value [56] was 17 and the “SPOT peptide array binding signal intensity” value [57] was ≤ 0. The “SPOT peptide array binding signal intensity” value [58] was 97, the “SPOT peptide array binding signal intensity” value [59] was 0.25 and the “SPOT peptide array binding signal intensity” value [60] was 286. For the same binder, the “SPOT peptide array binding signal intensity” value [61] was ≤ 0, the “SPOT peptide array binding signal intensity” value [62] was ≤ 0 and the “SPOT peptide array binding signal intensity” value [63] was 1.25. For the same binder, the “SPOT peptide array binding signal intensity” value [64] was 0.5, the “SPOT peptide array binding signal intensity” value [65] was 61.2 and the “SPOT peptide array binding signal intensity” value [66] was 0.5. The “SPOT peptide array binding signal intensity” value [67] was 623, the “SPOT peptide array binding signal intensity” value [68] was 6830 and the “SPOT peptide array binding signal intensity” value [69] was ≤ 0. The “SPOT peptide array binding signal intensity” value [70] was ≤ 0, the “SPOT peptide array binding signal intensity” value [71] was 2 and the “SPOT peptide array binding signal intensity” value [72] was 3730. For the same binder, the “SPOT peptide array binding signal intensity” value [73] was 2 and the “SPOT peptide array binding signal intensity” value [74] was ≤ 0.
